About 83,000 compounds went through this panel and 20% of them were active in at least one assay; those are over-represented in the sample as a whole.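 Assay: single dose, 48 h. Readout: percent growth (0 = no net growth; negative = cell death). Active: <10.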 Values without a mark were called inactive. Activity calls are given as the source filed them.
Tested on: MCF7 breast
Assay: NCI-60 one-dose screen, 48 h (100 = growth as untreated, 0 = no growth, -100 = all killed)
Conditions: 10 µM unless noted

Structure (SMILES) | growth
CN(c1cc2ncc(=O)[nH]c2cc1NC(N)=NCc1ccc(Cl)cc1)C1CCCCC1 | -44.2% (active)
O=C1/C(=C\c2ccc3nccnc3c2)SC(=S)N1CCc1ccc(O)cc1 | 41.9%
Cc1ccc(C[P+](c2ccccc2)(c2ccccc2)c2ccccc2)cc1 | 10.9%
COc1ccc(/C=N/C2=C(C#N)C(c3ccccc3)c3ccc4ccccc4c3O2)cc1 (stereo not given) | 12.2%
COCCOc1cc2ncnc(N3CCN(c4cc(S(C)(=O)=O)c(C)cc4Cl)CC3)c2cc1OCCOC | 91.9%
C#COc1cccc(Nc2c(C#N)cnc3ncc(NC(=O)CCl)cc23)c1 | 5.39% [6.25 µM] (active)
O=c1[nH]c(-c2ccccc2)nc2sc3cc(O)ccc3c12 | 73.8%
CN1C(=O)/C(=C\c2nc([P+](c3ccccc3)(c3ccccc3)c3ccccc3)c(N3CCOCC3)o2)SC1=S | 85.8%
CC(C)Cn1cnc2c(=O)[nH]c(N)nc21 | 86.7%
CCSc1nc2scc(C)c2c(=O)[nH]1 | 96.3%
NC(N)=NCCCCCNc1noc(Cc2c[nH]c3cc(Br)ccc23)n1 | 77.2%
Cc1[nH]c(C(=O)Nc2ccccc2OC2CCNCC2)c(Cl)c1Cl | -45% (active)
O=C1NC(=O)C(Cc2ccc(OCc3ccc(-c4ccc(Cl)cc4Cl)cc3)cc2)S1 (stereo not given) | 28.5%
Ic1ccc(OCCCCn2ccnc2)cc1 | 89.7%
Cn1ccnc1C(=O)/C=C/c1ccc(CC(=O)Nc2cc(C(F)(F)F)cc(C(F)(F)F)c2)cc1 | 30.8%
COc1cc2c(cc1OCCCN1CCN(CCCOc3cc4c(cc3OC)C(=O)N3CC(F)(F)C[C@H]3C=N4)CC1)N=C[C@@H]1CC(F)(F)CN1C2=O | 25.5%
COc1ccc2c(c1)c(-c1nc(-c3c[nH]c4ccncc34)cs1)cn2C | -68.9% (active)
Cc1nc2sc(C(=O)Nc3cccc(Br)c3)c(N)c2cc1C(O)c1ccccc1 (stereo not given) | 21.9%
Nc1nc(-c2ccc(Cl)cc2)nc2c1sc(=S)n2-c1ccccc1 | 57.6%
O=C(CSc1oc(-c2ccccc2)nc1S(=O)(=O)c1ccccc1)Nc1ccc(F)cc1 | 92.6%

Structure (SMILES) | growth
O=C1Nc2ccccc2/C1=C/c1nc2ccccc2c(=O)[nH]1 | 60.2%
COc1ccc(C/C(C)=C(\c2ccc(Cl)cc2)c2ccc(OCCN3CCCCC3)cc2)cc1 | 81.7%
O=C(N/N=C/c1ccc(Cl)cc1)c1[nH]c2ccc(Cl)cc2c1-c1ccccc1 | 13.5%
Nc1n[nH]c2ccc([C@H]3[C@@H]4C5CCC(C5)[C@@H]4c4c(ccc5[nH]ncc45)N3S(=O)(=O)C3CC3)cc12 (stereo not given in full) | 13.1%
CC/C(=C(/c1ccc(Cl)cc1)c1ccc(OCCN(C)C)cc1)c1ccc(Cl)cc1 | 20.5%
Cn1cc(-c2nonc2-c2cn(C)c3ccccc23)c2ccccc21 | 19.4%
Clc1ccc(/C=N\N=C\c2ccc(Cl)c(Cl)c2)cc1Cl | 72.8%
CCN(CC)CCCCCNc1cc(OC(=O)c2ccc(Cl)cc2)cc2cccnc12 | 86.5%
CC(C)=CCCC(C)c1ccc(C)c2c1OCN(CCCCCO)C2 (stereo not given) | 88.7%
N#Cc1nc(-c2ccc(Cl)cc2)oc1S(=O)(=O)N1CCN(c2ccc(F)cc2)CC1 | 83.5%
COC(=O)[C@]12CCC(C)(C)C[C@H]1[C@H]1/C(=N/OCCc3nn[nH]n3)C[C@@H]3[C@@]4(C)CC[C@H](OC(C)=O)C(C)(C)[C@@H]4CC[C@@]3(C)[C@]1(C)CC2 | 20.9%
COc1ccc(C(=O)C/C(=C\c2ccc(Cl)cc2)C(=O)NCc2ccccc2)cc1 | 86.1%
Fc1ccc(CNc2c3ccccc3nc3ccccc23)c(F)c1 | 10.2%
CC1OC(n2c3ccccc3c3c4c(c5c6ccccc6[nH]c5c32)C(=O)N(CCN2CCCC2)C4=O)CC(O)C1O (stereo not given) | 9.93% (active)
CCOC(=O)c1cc(C(=O)c2cc(OC)c(OC)c(OC)c2)n2ncccc12 | 19.7%
Cc1ccc(-c2nc(N3CCCNCC3)c3oc(-c4ccc(C)cc4)nc3n2)cc1 | -64.8% (active)
O=C(CSC(=S)n1cnnc1)NC(=O)c1ccccc1 | 99.3%
Cc1sc2nc(NCCc3c[nH]c4ccc(Cl)cc34)[nH]c(=O)c2c1C | 32.2%
CC(C)c1ccc(C(=O)Nc2sc3c(c2C(N)=O)CCC(=O)C3)cc1 | 5.13% (active)
N#C/C(=C\c1c(-c2ccccc2)[nH]c2ccccc12)C(N)=O | 50.4%
